# Measured values reported in PubChem BioAssay (NCATS).
# Inconclusive results are not listed. The source made the active and inactive calls. The call rests on the fitted dose curve; in most records, active means well fitted curve in the direction sought with a large enough effect; inconclusive means small, poorly fitted or top-dose-only effect, or another doubt; inactive means no such curve, though single readings can be large; an effect the other way counts as inactive or inconclusive.
# Assays:
# [1] = qHTS of pediatric cancer cell lines to identify multiple opportunities for drug repurposing: Confirmatory screen for BT-37 cells (AID 1347117); further: potency means the concentration at half of the fitted maximal effect;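 further: viability measured after 48 h of compound exposure; nearly all actives have a fitted effect of over 55% in size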
# Outline: (§1)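 Cells (500-1,000/well) rested 5 h, then received compounds for 48 h; metabolically active cells were measured by CellTiter-Glo luminescence. Final concentrations spanned up to 46 µM (MIPE, 11-point) or 0.59 nM-46 µM (NPC, 8-point) in primary screens, 11-point in follow-ups.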
# [2] = qHTS of pediatric cancer cell lines to identify multiple opportunities for drug repurposing: Confirmatory screen for TC32 cells (AID 1347118);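 further: cells exposed to compound for 48 h before the read; nearly all actives have a fitted effect of over 65% in size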; further: potency means the concentration at half of the fitted maximal effect
# Outline: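 TC32 cells, 500-1,000/well in growth medium, compound-treated 48 h at 37 °C; viability from CellTiter-Glo luminescence. Primary screen: MIPE 11-point (0.78 nM–46 µM final), NPC 8-point (0.59 nM–46 µM final); confirmatory at 11-point dilutions.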
# [3] = qHTS of pediatric cancer cell lines to identify multiple opportunities for drug repurposing: Confirmatory screen for MG 63 (6-TG R) cells (AID 1347119); further: nearly all actives have a fitted effect of over 55% in size; further: potency means the concentration at half of the fitted maximal effect
# Outline: as §1
# [4] = qHTS of pediatric cancer cell lines to identify multiple opportunities for drug repurposing: Confirmatory screen for control Hh wild type fibroblast cells (AID 1347121); further: nearly all actives have a fitted effect of over 70% in size; further: potency means the concentration at half of the fitted maximal effect
# Outline: as §1
# [5] = qHTS of pediatric cancer cell lines to identify multiple opportunities for drug repurposing: Confirmatory screen for U-2 OS cells (AID 1347122); further: nearly all actives have a fitted effect of over 65% in size; further: potency means the concentration at half of the fitted maximal effect
# Outline: as §1
# [6] = qHTS of pediatric cancer cell lines to identify multiple opportunities for drug repurposing: Confirmatory screen for RD cells (AID 1347124);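 further: potency means the concentration at half of the fitted maximal effect; cells exposed to compound for 48 h before viability readout; nearly all actives have a fitted effect of over 65% in size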
# Outline: as §1
# [7] = qHTS of pediatric cancer cell lines to identify multiple opportunities for drug repurposing: Confirmatory screen for Rh18 cells (AID 1347125); further: nearly all actives have a fitted effect of over 55% in size; further: potency means the concentration at half of the fitted maximal effect
# Outline: as §1
# [8] = qHTS of pediatric cancer cell lines to identify multiple opportunities for drug repurposing: Confirmatory screen for Rh30 cells (AID 1347126); further: nearly all actives have a fitted effect of over 55% in size; further: potency means the concentration at half of the fitted maximal effect
# Outline: as §1
# [9] = tested on: Zika virus NS2B-NS3 protease; test: Primary screen GU AMC qHTS for Zika virus inhibitors (AID 1347154); further: nearly all actives have a fitted effect of over 70% in size
# Outline: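 Fluorogenic AMC-substrate cleavage by noncovalent NS2B-NS3 protease complex (25 nM, pH 8.0 Tris buffer with Tween 20) followed for 15 minutes at room temperature (~20% conversion). Percent inhibition from ex340/em450 signal change, fitted by 4-parameter Hill equation.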
# [10] = qHTS of pediatric cancer cell lines to identify multiple opportunities for drug repurposing: Confirmatory screen for Rh41 cells (AID 1347123);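 further: potency means the concentration at half of the fitted maximal effect; 48 h compound exposure; nearly all actives have a fitted effect of over 60% in size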
# Outline: as §1
# [11] = qHTS of pediatric cancer cell lines to identify multiple opportunities for drug repurposing: Confirmatory screen for Saos-2 cells (AID 1347127); further: nearly all actives have a fitted effect of over 60% in size; further: potency means the concentration at half of the fitted maximal effect
# Outline: as §1
# [12] = qHTS of pediatric cancer cell lines to identify multiple opportunities for drug repurposing: Confirmatory screen for OHS-50 cells (AID 1347128); further: potency means the concentration at half of the fitted maximal effect
# Outline: as §1
# [13] = qHTS of pediatric cancer cell lines to identify multiple opportunities for drug repurposing: Confirmatory screen for SK-N-SH cells (AID 1347129);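 further: cells exposed to compound for 48 h before viability read; nearly all actives have a fitted effect of over 60% in size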; further: potency means the concentration at half of the fitted maximal effect
# Outline: as §1
# [14] = biological target: Furin (Homo sapiens) (UniProt P09958); test: Furin counterscreen qHTS for Zika virus inhibitors (AID 1347149); further: potency means the concentration at half of the fitted maximal effect; nearly all actives have a fitted effect of over 70% in size
# Chain of Furin (Homo sapiens) (P09958 whole entry, looked up): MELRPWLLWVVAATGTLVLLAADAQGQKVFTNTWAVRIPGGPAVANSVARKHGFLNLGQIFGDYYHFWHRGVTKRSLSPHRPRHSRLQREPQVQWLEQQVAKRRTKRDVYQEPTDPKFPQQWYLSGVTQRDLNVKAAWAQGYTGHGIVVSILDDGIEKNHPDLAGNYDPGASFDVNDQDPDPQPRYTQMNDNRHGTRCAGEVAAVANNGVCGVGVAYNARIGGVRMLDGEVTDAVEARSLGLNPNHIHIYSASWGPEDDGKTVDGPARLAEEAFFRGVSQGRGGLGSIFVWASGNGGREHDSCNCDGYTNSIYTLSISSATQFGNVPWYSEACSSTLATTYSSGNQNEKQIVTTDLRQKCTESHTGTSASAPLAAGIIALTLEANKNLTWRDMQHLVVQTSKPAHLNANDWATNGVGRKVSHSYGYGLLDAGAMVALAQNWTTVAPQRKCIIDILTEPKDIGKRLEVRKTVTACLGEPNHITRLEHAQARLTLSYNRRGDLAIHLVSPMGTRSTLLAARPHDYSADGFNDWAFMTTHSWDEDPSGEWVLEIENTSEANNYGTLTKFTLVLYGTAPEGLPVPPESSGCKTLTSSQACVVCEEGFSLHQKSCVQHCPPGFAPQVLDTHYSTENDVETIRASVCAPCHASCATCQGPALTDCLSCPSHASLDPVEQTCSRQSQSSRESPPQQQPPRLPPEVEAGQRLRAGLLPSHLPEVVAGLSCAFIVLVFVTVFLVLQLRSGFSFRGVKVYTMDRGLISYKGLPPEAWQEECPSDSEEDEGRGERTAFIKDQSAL
# Outline: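 Fluorogenic cleavage of BOC-RVRR-AMC (2 microM final, Km ~15 µM) was monitored (ex 340, em 450 nm) at 37C after 15 min RT preincubation of 5 nM furin with compounds in HEPES pH 7.0 buffer with CaCl2 and Triton X-100. Percent inhibition was fitted to a 4-parameter Hill curve.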
# [15] = tested on: Zika virus NS2B-NS3 protease (linked construct); test: Confirmatory screen NINDS AMC qHTS for Zika virus inhibitors (AID 1347152); further: potency means the concentration at half of the fitted maximal effect; nearly all actives have a fitted effect of over 70% in size
# Outline: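 Linked NS2B-NS3 1 nM, Tris pH 8.0/0.01% Tween 20; cpd 15 min RT dark; + Nle-KRR-AMC 10 µM (Km 18.3 µM); read 0 and 15 min, 340/450 nm; %inh vs controls, 4-param Hill.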
# [16] = tested on: Zika virus NS2B-NS3 protease (unlinked complex); test: Confirmatory screen GU AMC qHTS for Zika virus inhibitors (AID 1347153)
# Outline: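 Unlinked NS2B-NS3 complex (25 nM) in 10 mM Tris-HCl pH 8.0, 0.01% Tween 20 preincubated 15 min with compound, then 10 microM Bz-Nle-KRR-AMC (Km 18.3 µM). Fluorescence change over 15 min, normalized, Hill-fitted.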
# [17] = ZIKV-mCherry secondary qHTS for Zika virus inhibitors (AID 1347158); further: potency means the concentration at half of the fitted maximal effect
# Outline: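 Vero, 5,000 cells/well, o/n 37 °C; cpd pin-transferred in DMSO; ZIKV-mCherry MOI 1, 48-72 h 37 °C; 32% PFA stock fix, Hoechst; imaged 10x DAPI/mCherry; mCherry+ threshold 450 RFU; % infection.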
Structure (SMILES),Potency [1],Potency [2],Potency [3],Potency [4],Potency [5],Potency [6],Potency [7],Potency [8],Potency [9],Potency [10],Potency [11],Potency [12],Potency [13],Potency [14],Potency [15],Potency [16],Potency [17]
Nc1ccccc1NC(=O)c1ccc(CNc2nccc(-c3cccnc3)n2)cc1,inactive,inactive,inactive,inactive,414 nM (active),1650 nM (active),1170 nM (active),1650 nM (active),inactive,–,–,–,–,–,–,–,–
COc1cc2c(Oc3ccc(NC(=O)C4(C(=O)Nc5ccc(F)cc5)CC4)cc3F)ccnc2cc1OCCCN1CCOCC1,10400 nM (active),1850 nM (active),7370 nM (active),20800 nM (active),8270 nM (active),10400 nM (active),7370 nM (active),–,inactive,7370 nM (active),4140 nM (active),3690 nM (active),1870 nM (active),–,–,–,–
CC1(C)O[C@@H]2C[C@@H]3[C@H]4C[C@@H](F)C5=CC(=O)C=C[C@]5(C)[C@@]4(F)[C@@H](O)C[C@]3(C)[C@]2(C(=O)CO)O1,82.7 nM (active),369 nM (active),2610 nM (active),inactive,1310 nM (active),8270 nM (active),inactive,inactive,inactive,585 nM (active),117 nM (active),82.7 nM (active),–,–,–,–,–
COCCn1c2c([n+](Cc3cnccn3)c1C)C(=O)c1ccccc1C2=O,82.7 nM (active),18.5 nM (active),73.7 nM (active),261 nM (active),14.7 nM (active),26.1 nM (active),14.7 nM (active),inactive,inactive,18.5 nM (active),7.4 nM (active),5.2 nM (active),235 nM (active),–,–,–,–
COc1ccc(C=Cc2cc(OC)c(OC)c(OC)c2)cc1O,14.7 nM (active),13.1 nM (active),10.4 nM (active),inactive,26.1 nM (active),11.7 nM (active),inactive,inactive,–,10.4 nM (active),10.4 nM (active),–,–,–,–,–,–
CNC(=O)c1ccccc1Nc1nc(Nc2ccc(N3CCOCC3)cc2OC)ncc1Cl,13100 nM (active),827 nM (active),261 nM (active),inactive,13100 nM (active),827 nM (active),4140 nM (active),inactive,inactive,928 nM (active),1470 nM (active),2930 nM (active),1180 nM (active),–,–,–,–
COc1cccc(Nc2c(C(N)=O)cnc3c(C)cc(S(=O)(=O)c4cccc(C(=O)N(C)C)c4)cc23)c1,inactive,512 nM (active),inactive,inactive,inactive,–,–,–,inactive,–,inactive,inactive,inactive,–,–,–,–
C[C@@]12O[C@@H](C[C@]1(O)CO)n1c3ccccc3c3c4c(c5c6ccccc6n2c5c31)CNC4=O,2930 nM (active),657 nM (active),1470 nM (active),18500 nM (active),737 nM (active),–,3690 nM (active),2330 nM (active),–,8270 nM (active),1310 nM (active),4650 nM (active),5260 nM (active),7620 nM (active),24100 nM (active),24100 nM (active),8910 nM (active)
C#Cc1cccc(Nc2ncnc3cc(OC)c(OCCCCCCC(=O)NO)cc23)c1,759 nM (active),676 nM (active),851 nM (active),10700 nM (active),1350 nM (active),1200 nM (active),1910 nM (active),2140 nM (active),–,1070 nM (active),1350 nM (active),2400 nM (active),2410 nM (active),–,–,–,–
Cn1c(=O)n(-c2ccc(C(C)(C)C#N)cc2)c2c3cc(-c4cnc5ccccc5c4)ccc3ncc21,1170 nM (active),827 nM (active),369 nM (active),–,2930 nM (active),–,–,2330 nM (active),inactive,2330 nM (active),–,5850 nM (active),–,–,–,–,–
COc1c(OCCCN2CCOCC2)ccc2c3n(c(=NC(=O)c4cnc(N)nc4)nc12)CCN3,6440 nM (active),1020 nM (active),229 nM (active),–,inactive,–,644 nM (active),456 nM (active),inactive,–,644 nM (active),2290 nM (active),2040 nM (active),–,–,–,–
CNC(=O)c1nn(C)c2c1C(C)(C)Cc1cnc(Nc3ccc(N4CCN(C)CC4)cc3)nc1-2,1040 nM (active),1650 nM (active),–,inactive,1310 nM (active),233 nM (active),4650 nM (active),928 nM (active),inactive,3290 nM (active),–,5850 nM (active),1180 nM (active),–,–,–,–
COc1cccc2nc(-c3cccs3)nc(NN3C(=O)C=C(C)C3=O)c12,1040 nM (active),737 nM (active),2930 nM (active),–,1850 nM (active),5220 nM (active),20800 nM (active),3690 nM (active),–,827 nM (active),2930 nM (active),–,2960 nM (active),–,–,–,–
